Only some compounds are listed: those with a hit (about 19% of all), similar ones and a draw of the others.
KB-3-1 tox = KB-3-1 parental cell cytotoxicity; AID 1347075; actives 1.4% (n = 400,000); Potency, µM (doses to about 46.1 µM), most hits filed as cytotoxic; KB-3-1 viability, CellTiter-Glo ATP luminescence, 72 h; further: nearly all actives have a fitted effect of over 60% in size
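KB-3-1 parental drug-naive adenocarcinoma cells in DMEM/10% FBS, incubated 72 h at 37 C with pin-transferred compounds across a concentration series. Viability by CellTiter-Glo luminescence; concentration-response curves fitted after normalization.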
HT1080 IDH1KD tx = toxicity to HT-1080 IDH1 knockdown cells (counter line); Potency, µM (titrated, usually from 46.1 µM), without a hit: at the top dose activity, negative = toxicity, actives largely listed as cytotoxic; actives 2% (n = 360,000); HT-1080 IDH1 knockdown viability, ATP luminescence, 48 h; AID 686971;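 further: 0% = DMSO wells and -100% = cell-free medium wells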
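Luminescent ATP read-out (CellTiter-Glo, 10 min at room temperature) after 48 h compound exposure at 37 °C gave viability of IDH1-knockdown HT-1080 cells. Activity was normalised to DMSO and cell-free wells, then fitted as concentration-response curves.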
TDP1 cell CPT = growth inhibition of DT40 Tdp1-/-;hTDP1 cells with camptothecin (screen for TDP1 inhibitors); Potency, µM (highest dose often 46.2 µM), for the others: at the highest dose activity change, negative = growth inhibition, usual class: inhibitors; chicken DT40 Tdp1-/-;hTDP1 cells + 20 nM CPT, ATP luminescence, 48 h; actives 12% (n = 420,000); AID 686979; further: nearly all actives have a fitted effect of over 55% in size
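Chicken DT40 Tdp1-/- cells complemented with human TDP1, 400 cells/well, exposed to compounds plus 20 nM camptothecin for at least 48 h at 37 C; viability read as ATP content by CellTiter-Glo luminescence.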
KB-V1 cytotox = kills drug-selected multidrug resistant KB-V1 cells; KB-V1 MDR cells viability, CellTiter-Glo, 72 h; AID 1347076; Potency, µM (doses to about 46.1 µM), most hits filed as cytotoxic; actives 3.4% (n = 400,000); further: nearly all actives have a fitted effect of over 60% in size
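Readout: CellTiter-Glo luminescence, 10 min after addition. Cells: KB-V1 MDR subline, 72 h at 37 degrees C with compound. Analysis: corrected, normalized data fitted to concentration-effect curves.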
HT1080NT lethal = kills 2HG-producing HT-1080-NT fibrosarcoma cells; HT-1080-NT fibrosarcoma viability, CellTiter-Glo ATP luminescence, 48 h; Potency, µM (top dose mostly 46.1 µM), without a hit: top-dose activity, negative = less viability, usual class: cytotoxic; actives 1.6% (n = 360,000); AID 686970;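 further: NT is the 2HG producing partner of a matched IDH1 knockdown line; 0% = DMSO-treated cells and -100% = media-only wells without cells; nearly all actives have a fitted effect of over 55% in size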
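Viability of the 2HG-overproducing fibrosarcoma line after 48 hours of compound exposure at 37 degrees C was determined by luminescence with CellTiter-Glo, and concentration-effect curves were then fitted and categorized.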
TDP1 cell noCPT = qHTS for Inhibitors of human tyrosyl-DNA phosphodiesterase 1 (TDP1): qHTS in cells in absence of CPT; DT40 Tdp1-/- hTDP1 cells, no CPT, ATP luminescence, 48 h; Potency, µM (highest dose often 46.2 µM), without a hit: top-dose activity change, negative = growth inhibition, hits mostly inhibitors; actives 15% (n = 420,000); further: nearly all actives have a fitted effect of over 55% in size
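No-CPT arm: Tdp1-/-;hTDP1 DT40 cells (400/well) plus compounds, incubated ≥48 hr at 37 °C. Readout CellTiter-Glo luminescence.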
An asterisk follows results filed as active; i = inactive; ? = inconclusive; . = not tested or not shown; ! = not active in a repeat; [ ] = dose if it differs, or a comment. The call rests on the fitted dose curve; in most records, active means well fitted curve in the direction sought with a large enough effect; inconclusive means small, poorly fitted or top-dose-only effect, or another doubt; inactive means no such curve, though single readings can be large; an effect the other way counts as inactive or inconclusive. Unless noted, on the % scale 0 is the no-effect control and ±100 the full control effect; potency means the concentration at half of the fitted maximal effect.

SMILES	KB-3-1 tox	HT1080 IDH1KD tx	TDP1 cell CPT	KB-V1 cytotox	HT1080NT lethal	TDP1 cell noCPT
Cc1ccc(CNC(=O)c2c[nH]n3c(=O)c(Cc4ccc(Cl)cc4)c(C)nc23)cc1	i	.	?	i	.	?
O=CN(Cc1ccccc1)c1cc([N+](=O)[O-])ccc1OCc1ccccc1	i	10%	-15%	5.8µM*	3%	?
COc1cccc(N2CCN(C3C(=O)c4ccccc4N3C(C)=O)CC2)c1 (centres undefined)	i	.	?	i	.	?
COc1cccc(NC(=O)CSc2nc(=O)n(Cc3ccco3)c3c2CCC3)c1	i	.	-10%	i	.	?
COc1cc2c(cc1OC)C(C)N(CCc1ccc(Cl)cc1)CC2 (centres undefined)	i	?	?	?	12µM*	?
O=C(Nc1ccc(F)cc1)N[C@@H]1CC[C@@H](CCn2cc(-c3ccc(F)cc3)nn2)O[C@@H]1CO	i	16%	?	i	10%	-4%
COc1ccc(-n2c(C)c([N+](=O)[O-])c3ccc(O)c(CN4CCCCC4)c32)cc1	i	-2%	16µM*	i	-9%	?
COc1ccc(OC)c(NS(=O)(=O)c2ccc3[nH]c4c(c3c2)CCCCC4)c1	?	.	.	16µM*	.	.
O=C(Oc1cccc([N+](=O)[O-])c1)C1CCN(C(=O)c2ccc(F)cc2)CC1	i	-2%	-17%	i	5%	-15%
CCCCC[C@H]1CN(Cc2ccccc2)C(=O)[C@@H]1CC(=O)NCc1ccc(OC)cc1	?	8%	21µM*	18µM*!	3%	16µM*
CCc1nc2c(OCC(=O)C(C)(C)C)cccn2c1N(C)C(=O)C1CC1	i	18%	-1%	i	3%	-23%
CCOC(=O)C(Cc1ccc(NC(=O)/C(=C/c2ccccc2)NC(=O)c2ccccc2)cc1)N1C(=O)c2ccccc2C1=O (centres undefined)	i	0%	5.2µM*	i	-22%	5.8µM*
CN1CCN(c2cccc(Nc3nn4c(=O)c5ccc(Br)cc5nc4s3)c2)CC1	i	.	.	i	.	.
CCOC(=O)c1cc(-c2ccccc2)n(CC(=O)NCc2ccccc2OC)c1C	.	.	16µM*	.	.	16µM*
CC(C)(C)Cc1c(-c2cccc(Cl)c2)nc2ccc(Br)cn12	i	-6%	?	i	3%	?
CCCC(=O)Nc1cc(-c2cn3cccnc3n2)ccc1OC	i	14%	-7%	i	27%	-5%
Cc1ccccc1OCCCCCCN1CCNCC1	i	?	23µM*	i	?	16µM*
O=C(/C=C/NNC(=O)c1ccccc1)c1ccccc1	?	-12%	0.58µM*	i	-23%	0.82µM*
CCOc1ccc(NC(=O)CC2C(=O)N(c3ccc(F)cc3)C(=O)N2CCc2sccc2C)cc1 (centres undefined)	i	.	-111%	?	.	23µM*
CCc1nnc2c(N3CCN(c4cccc(C)c4)C(C)C3)nc3ccccc3n12 (centres undefined)	i	.	21µM*	i	.	?
C[C@H](N)CCP(=O)(O)O	.	.	-1%	.	.	-19%
COc1ccc(OC)c(C2=NOC(C(=O)N3CCCc4ccccc43)C2)c1 (centres undefined)	i	-1%	-20%	16µM*	0%	?
Cc1cc(C)cc(NC(=O)C2CCN(C(=O)c3cnn(-c4ccccc4)c3-n3cccc3)CC2)c1	i	.	18µM*	i	.	15µM*
CCOC(=O)c1ccc(Oc2nc(N(C)C)nc(N(C)C)n2)cc1	i	-3%	-24%	i	1%	?
Cc1cc(C)c(NC(=O)CSc2ncc(S(=O)(=O)c3ccc(C(C)(C)C)cc3)c(=O)[nH]2)c(C)c1	i	.	.	i	.	.
SMILES	KB-3-1 tox	HT1080 IDH1KD tx	TDP1 cell CPT	KB-V1 cytotox	HT1080NT lethal	TDP1 cell noCPT
C#Cc1cccc(Nc2ncnc3cc(OC)c(OC)cc23)c1	.	.	?	.	.	23µM*
CCCN(CC(=O)Nc1ccccc1C)C(=O)C1CC(=O)N(c2ccc(CC)cc2)C1 (centres undefined)	i	2%	-2%	i	5%[9.24 µM]	-5%
O=[N+]([O-])c1ccc(/C=C/c2ccc3cccc(O)c3n2)cc1	?	?	21µM*	i	?	16µM*
CCCS(=O)(=O)c1ncc(Cl)c(C(=O)Nc2c(C(=O)c3ccccc3)oc3ccccc23)n1	i	.	-3%	i	.	?
O=C(CSc1nnc(-c2cccc(Br)c2)o1)N1CCNC1=O	i	0%	-25%	i	4%	0%
O=C(c1sccc1-c1ccccc1)N1CCN(S(=O)(=O)c2ccccc2)CC1	.	5%	?	.	-1%	23µM*
CC(=O)O[C@H]1C[C@@]2(O)[C@@H](OC(=O)c3ccccc3)C3[C@@](C)([C@@H](O)C[C@H]4OC[C@@]34OC(C)=O)[C@@H](O)[C@H](OC(C)=O)C(=C1C)C2(C)C (some centres undefined)	?	?	16µM*	i	?	18µM*
COc1ccc2nc(NCc3ccc(OC)c(OC)c3OC)sc2c1	i	-16%	?	i	-26%	?
O=C1c2cccc3cccc(c23)C(c2nc3ccccc3[nH]2)N1C1CC1 (centres undefined)	i	1%	-12%	i	-3%	-27%
CCOC(=O)[C@]12CCCC=C1N(Cc1ccco1)C(=O)[C@H](CC(=O)NCC1CCCCC1)C2	i	-9%	?	i	2%	?
CCOc1ccc(-n2c(SCC(=O)N3CCOCC3)nc3c([nH]c4ccccc43)c2=O)cc1	i	.	-17%	?	.	?
CC(C)(C)C(=O)NC(=S)NNC(=O)c1ccc(Cl)cc1Cl	?	18µM*	?	?	9.2µM*	5.8µM*
O=C(CCCn1c(=O)c2sccc2n(Cc2ccc(F)cc2)c1=O)NCc1ccco1	?	?	26µM*	i	10µM*	21µM*
c1ccc(Cn2ncc3c(N4CCN(c5ccccc5)CC4)ncnc32)cc1	i	9%	18µM*	?	13%	16µM*
